C2C12 statin – suppressors of simvastatin-induced myotoxicity in C2C12 myotubes; ATP luminescence, 48 h; scaled: DMSO 0, geranylgeraniol control 100; rescue of ATP level, % at 7.49 µM; actives 0.78% (n = 330,000);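 active = mean ATP rescue above about 67%, or every replicate alone reaching that limit, limit read from the data, passing the limit was not always enough; inconclusive = no clear call, values can overlap the other calls; inactive = mean under the limit and some replicate under it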;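 note: myotubes were challenged with 10 µM simvastatin during compound exposure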
MITF TRPM1 HTS – activators of MITF-driven TRPM1 promoter activity in SK-MEL-5 cells | activation, % at 12.5 µM | AID 588334 | SK-MEL-5 TRPM1-promoter luciferase, 24 h; % of positive control, neutral wells = 0 | actives 0.75% (n = 300,000);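 active = mean activation of at least 80% with every replicate also reaching 80%; inconclusive = mean reaches 80% but some replicate falls short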;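 note: 0% = neutral control wells and 100% = parthenolide positive control wells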
esBAF inh – inhibitors of esBAF chromatin remodeling in mouse ES cells; Bmi1-luciferase knock-in reporter, 24 h; 100% = twice the neutral-well signal; reporter increase, % at 12.5 µM; actives 2% (n = 350,000); AID 602393; in the data active = activation above about 40%; inconclusive = no clear call, values can overlap the other calls;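 note: 0% = median of the plate's neutral control wells and 100% = double that signal; a rise in the Bmi1 reporter signal indicates esBAF inhibition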
GAA850 FXN act – increases GAA850 frataxin promoter reporter activity | HEK293 lucGAA850 FXN promoter luciferase reporter, 24 h; percent of 10 µM SAHA response | activation, % at 6 µM | actives 0.56% (n = 360,000);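 active = activation above the average of all compounds screened plus 3 SD, cutoff fixed separately per campaign, cut at about 7.5% in these data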;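 note: 0% = DMSO wells and 100% = 10 µM SAHA wells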
Wnt act – Wnt/beta-catenin pathway activation. actives 1.2% (n = 300,000). AID 743398. Wnt/beta-catenin reporter cell assay, activator, plate reader. activation, % at 9.35 µM; in the data active = activation above about 30%, passing the limit was not always enough; inconclusive = no clear call, values can overlap the other calls;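 note: 0% = neutral control wells and 100% = positive control wells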
Starred values were filed as active, the others as inactive; ? = inconclusive; . = not tested or not shown. Most compounds without a hit are left out; they make up all but 3.3% or so of the library.

SMILES	C2C12 statin	MITF TRPM1 HTS	esBAF inh	GAA850 FXN act	Wnt act
CCS(=O)(=O)Nc1ccc2c(c1)C(=O)N(C)C[C@H](OC)[C@@H](C)CN(C(=O)C1CCC1)[C@H](C)CO2	-2.2	.	5.3	.	.
Cc1cc(=O)oc2cc(OCc3ccccc3)ccc12	6.0	60.2	25.8	4.5	14.6
CCC(=O)Nc1ccc2c(c1)Cc1cc([N+](=O)[O-])ccc1-2	-10.3	92.8*	80.8*	5.4	48.2*
Oc1ccc(/C=N/Nc2cccc(Cl)n2)c(O)c1	10.8	109.1*	33.6	5.3	18.1
COc1ccc(N2CCN(C(=O)c3cc(=O)[nH]c4ccccc34)CC2)cc1	11.5	-12.6	-3.0	3.5	-2.2
O=c1[nH]c(NNC(=S)NCc2ccccc2)nc2c1C1(CCCCC1)Cc1ccccc1-2	4.0	-4.7	-7.1	1.5	.
C/C=C/c1ccc([C@@H]2[C@H](CO)N(C(=O)CC)[C@H]2CNC(=O)CC2CC2)cc1	-6.8	.	1.2	.	.
CCCNC(=O)N(C)C[C@H]1Oc2ncc(C#CC3(O)CCCC3)cc2C(=O)N([C@@H](C)CO)C[C@@H]1C	18.4	.	1.3	.	.
Cc1ccc(NC(=O)Nc2ccc3c(c2)CCC3)cc1	.	?	.	5.1	2.4
NNC(=O)COc1cccc2cccnc12	122.0*	-4.6	-6.2	-0.8	-8.7
O=C(C[C@H]1C=C[C@H](NC(=O)c2cccc(F)c2)[C@@H](CO)O1)Nc1nccs1	4.2	.	-3.6	.	.
O=C(Nc1nc2ccc(Cl)cc2s1)C1CCCO1 (stereo not given)	4.5	60.7	49.4*	2.1	.
CCN(CC)c1ccc(C(=O)Nc2ccccc2)cc1[N+](=O)[O-]	.	87.1*	.	2.0	13.0
CCCNC(=O)N[C@H]1C=C[C@H](CC(=O)NCCc2ccccc2)O[C@@H]1CO	2.0	.	2.7	.	.
CCC(C)c1ccc(OCC(=O)Nc2ccc3[nH]c(=O)[nH]c3c2)cc1 (stereo not given)	.	-1.5	.	0.4	-9.2
CC(=O)c1cc(F)ccc1OCC(=O)Nc1ccc2c(c1)OCO2	5.3	?	7.3	3.8	52.8*
O=C1O/C(=C/C(=O)N2CCOCC2)c2ccccc21	74.5*	-15.7	-2.1	-0.2	.
Cc1noc(C)c1NC(=O)N(C)C[C@@H]1Oc2ccc(NC(=O)C3CCCCC3)cc2CC(=O)N([C@@H](C)CO)C[C@H]1C	18.3	.	-6.7	.	.
N/C(=N\OC(=O)c1ccc(Cl)cc1[N+](=O)[O-])c1cccnc1	.	.	.	4.7	37.3*
CCCNC(=O)[C@@H]1[C@@H](CO)[C@@H]2Cn3c(ccc(-c4ccccc4F)c3=O)[C@H]1N2C(=O)CC	1.8	.	2.9	.	.
Cc1cccnc1NC(=O)Nc1ccc(Cl)cc1	2.3	30.0	70.8*	6.6	-0.1
O=C(NN=C1C2CC3CC1CC(Cl)(C3)C2)c1ccccn1	6.4	8.0	47.7*	5.0	.
C/C=C/c1cnc2c(c1)C(=O)N([C@@H](C)CO)C[C@@H](C)[C@@H](CN(C)Cc1ccccc1)O2	3.0	.	-2.1	.	.
O=C(Cc1ccccn1)NCC[C@H]1CC[C@H](NS(=O)(=O)c2ccc(F)cc2)[C@H](CO)O1	5.0	.	2.7	.	.
COc1ccc(OC(=O)c2c(C)nn(-c3ccccc3)c2C)cc1	-1.1	71.2	71.3*	3.4	29.2
SMILES	C2C12 statin	MITF TRPM1 HTS	esBAF inh	GAA850 FXN act	Wnt act
N/C(=N\OC(=O)c1cc(Cl)ccc1Cl)c1ccncc1	.	32.0	.	1.3	-4.4
CCC(Oc1ccccc1)C(=O)Nc1nc2ccccc2[nH]1 (stereo not given)	2.9	41.2	52.9*	-0.7	6.6
C[C@H]1CN([C@@H](C)CO)C(=O)c2cc(C#CCN(C)C)cnc2O[C@@H]1CN(C)Cc1ccc(F)cc1	13.2	.	-2.6	.	.
Cc1ccnc(NC(=O)c2ccc([N+](=O)[O-])s2)c1	28.8	-26.9	28.8	3.7	42.1*
O=C(Nc1cccc(-c2csc(Nc3ccccc3)n2)c1)c1ccccc1	-49.5	106.4*	57.4*	-1.0	26.9
Cc1ccc(NC(=O)Cc2ccc(-c3ccccc3)cc2)nc1	.	-3.0	.	2.6	1.1
O=C(Nc1ccccc1)C1=C[C@@H](c2ccc(Br)cc2)C[C@@H](OCCCCO)O1	-16.1	72.2	57.4*	4.9	23.1
Cc1cc(=O)oc2c(CN3CCCCC3)c(O)c(Cl)cc12	97.1*	-1.1	4.8	2.0	.
COC(=O)C(C)N1C(=O)S/C(=C/c2cc(C)n(-c3ccccn3)c2C)C1=O (stereo not given)	-2.9	20.2	-8.8	4.0	57.0*
O=C(O)c1ccc(N=Nc2c(O)[nH]c3cc(Cl)ccc23)cc1	.	64.3	.	9.8*	53.0*
CN(C)Cc1c(O)ccc2c(=O)c(-c3ccc(Cl)cc3)coc12	-8.7	22.0	63.8*	2.0	-1.8
COc1cc(-c2cc3nc(NCc4cccs4)ccn3n2)cc(OC)c1OC	-1.4	.	-7.4	-2.3	?
C#CCN(CC=C)C(=O)CCc1nnc(COc2ccccc2)o1	6.2	38.5	58.9*	2.3	-5.9
CCOc1ccc(N2C(=O)c3ccccc3NC2(C)CC)cc1 (stereo not given)	0.6	124.3*	18.4	1.3	?
Cc1cccc2c(N=Nc3ccccc3)c(O)[nH]c12	.	65.5	.	3.1	44.6*
CO[C@H]1CN(C)C(=O)c2ccc(NC(=O)C3CC3)cc2OC[C@@H](C)N(Cc2cccc(F)c2)C[C@@H]1C	13.9	.	3.1	.	.
COc1ccc(Cc2c(-c3ccc(F)cc3)nc3ccc(Cl)cn23)c(C)c1	5.6	.	44.1*	.	-1.2
Cc1ccc(NC(=O)C(=S)NCc2ccco2)cc1	135.4*	.	23.3	4.0	3.3
O=C(Nc1nccs1)c1ccc(Br)cc1	-4.8	?	43.1*	0.9	12.1
O=C(COc1ccc2c(c1)OCO2)Nc1ccc(Cl)cn1	-10.4	83.6*	46.1*	2.4	18.0
O=C1c2ccccc2NC(c2ccc(-c3cccs3)o2)N1O (stereo not given)	7.6	82.5*	66.6*	4.8	59.1*
CCN1[C@H](C(=O)NCc2ccccc2)[C@@H](CO)[C@@H]2Cn3c(ccc(-c4ccccc4)c3=O)[C@@H]21	29.6	.	-2.4	.	.
CCC(=O)Nc1nc(-c2ccc3c(c2)CC(C)N3S(C)(=O)=O)cs1 (stereo not given)	0.8	35.1	54.3*	1.8	7.4
O=C(Cc1ccncc1)NCC[C@@H]1CC[C@H](NC(=O)Nc2cccc(F)c2)[C@H](CO)O1	-11.9	.	5.2	.	.
Cc1ccc(S(=O)(=O)N2CCOCC2)cc1NC(=O)CN1C(=O)NC2(CCCC2)C1=O	-4.9	15.0	-5.8	1.7	0.1
CC1(C)NC(=O)N(CC(O)Cn2nnc3ccccc32)C1=O (stereo not given)	130.6*	9.5	-1.3	-0.1	-1.0
C[C@H](CO)N1C[C@H](C)[C@H](CN(C)C(=O)NC2CCCCC2)OCCCC[C@H](C)Oc2ccc(NC(=O)Nc3cccc4ccccc34)cc2C1=O	137.1*	.	4.6	.	.

Screens: PubChem, several laboratories
